# Measured values: PubChem BioAssay (EPA / NIEHS)
# “And” between values parts separate entries of the source, which are not always exact repeats. Equal values may be shown once. Results filed as inconclusive are left out. The source holds several records for some structures; these can differ, active in one and inactive in another. The source made the active and inactive calls. Rule for the calls, unless noted: active = hit-call score of the fitted dose curve at least 0.9, where 1 is the maximum; inactive = score below 0.9.
# Legend:
# [1] = CCTE_Deisenroth_AIME_96WELL_CTox_Inactive: Cytotoxicity Assessment (CTOX) in CCTE's 96-well Estrogen Receptor Transactivation Assay without AIME metabolic competence (metabolism negative), Deisenroth Lab (AID 2284029; active = hit-call score of the fitted dose curve at least 0.9, where 1 is the maximum)
# How it was run: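 Chemicals (10-point series, 0.002-200 uM) were incubated 2 h with alginate-water microspheres lacking S9. The conditioned medium was then transferred onto VM7Luc4E2 cells for 24 h. Viability was measured by protease-substrate cleavage to a fluorescent probe, with loss of signal fitted bidirectionally; n≥4 experimental replicates.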
# [2] = target: Estrogen receptor (Homo sapiens) (UniProt P03372); experiment: CCTE_Deisenroth_AIME_384WELL_LUC_Active: CCTE's 384-well Estrogen Receptor Transactivation Assay with AIME metabolic competence (ERTA luciferase; metabolism positive), Deisenroth Lab (AID 2284030; active = hit-call score of the fitted dose curve at least 0.9, where 1 is the maximum)
# How it was run: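 Estrogenic luciferase signal in VM7Luc4E2 cells is measured at 24 hour, after chemicals have been preconditioned 2 hours with PB/BNF-induced rat hepatic S9 in alginate. Gain of signal is fitted relative to 17beta-estradiol, across 0.002 - 200 uM.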
# [3] = CCTE_Deisenroth_AIME_384WELL_CTox_Active: Cytotoxicity Assessment (CTOX) in CCTE's 384-well Estrogen Receptor Transactivation Assay with AIME metabolic competence (metabolism positive), Deisenroth Lab (AID 2284037; active = hit-call score of the fitted dose curve at least 0.9, where 1 is the maximum;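 note: activity means signal loss indicating cell death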)
# How it was run: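 Chemicals pre-incubated 2 hours with alginate-immobilised phenobarbital/beta-naphthoflavone-induced male Sprague Dawley rat liver S9, then conditioned medium applied 24 hour to VM7Luc4E2 cells. Viability by fluorogenic protease substrate; 10-point series 0.002 - 200 uM.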
# [4] = target: Estrogen receptor (Homo sapiens) (UniProt P03372); experiment: CCTE_Deisenroth_AIME_384WELL_LUC_Inactive: CCTE's 384-well Estrogen Receptor Transactivation Assay without AIME metabolic competence (ERTA luciferase; metabolism negative), Deisenroth Lab (AID 2284038; active = hit-call score of the fitted dose curve at least 0.9, where 1 is the maximum;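 note: VM7Luc4E2 breast cells given medium preincubated 2 h with S9-free microspheres; hits raise estrogen receptor luciferase signal so potencies reflect agonists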)
# How it was run: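 Chemicals (10-point series, 0.002 - 200 uM) were incubated 2 hours with alginate-water microsphere lids lacking S9, then the conditioned medium was transferred to VM7Luc4E2 breast cells for 24 hour. Luciferase induction was read by bioluminescence, fitted upward relative to 17beta-estradiol.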
# [5] = CCTE_Deisenroth_AIME_384WELL_CTox_Inactive: Cytotoxicity Assessment (CTOX) in CCTE's 384-well Estrogen Receptor Transactivation Assay without AIME metabolic competence (metabolism negative), Deisenroth Lab (AID 2284039; active = hit-call score of the fitted dose curve at least 0.9, where 1 is the maximum;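 note: cell viability via live-cell protease substrate cleaved to fluorescent probe; cells exposed 24 h to medium preincubated 2 h with alginate-water beads without S9; loss of fluorescence signal means loss of viability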)
# How it was run: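 VM7Luc4E2 cells, metabolism-negative arm: test chemicals (0.002–200 uM, 10 points) pre-incubated 2 h with alginate-water microspheres, then medium transferred to cells for 24 h. Viability read as protease-substrate cleavage to fluorescent probe; loss-of-signal, bidirectional fitting.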
# [6] = CCTE_Deisenroth_AIME_96WELL_CTox_Active: Cytotoxicity Assessment (CTOX) in CCTE's 96-well Estrogen Receptor Transactivation Assay with AIME metabolic competence (metabolism positive), Deisenroth Lab (AID 2284028; active = hit-call score of the fitted dose curve at least 0.9, where 1 is the maximum)
# How it was run: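 Chemicals (0.002–200 uM) were first incubated 2 h with alginate-immobilized phenobarbital/beta-naphthoflavone-induced male rat liver S9; conditioned medium then went onto VM7Luc4E2 cells for 24 h, with viability read by protease-substrate fluorescence, fitted bidirectionally.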
# [7] = CCTE_Shafer_MEA_dev_firing_rate_mean: CCTE's Neural Network Formation Assay for Mean Firing Rate, Shafer Lab (AID 2284031);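 for AC50: curve fitted for loss of firing so AC50 reflects decreased mean firing rate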
# How it was run: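 Primary rat cortical neurons on 48-well, 16-electrode MEAs (PEI-coated, laminin at plating), exposed from day 0 with compound renewed at DIV 5 and 9. Spikes recorded DIV 5, 7, 9, 12; well-mean firing rate collapsed to trapezoidal AUC, loss-of-signal vs DMSO.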
# [8] = CCTE_Shafer_MEA_dev_per_burst_spike_percent: CCTE's Neural Network Formation Assay for Percent of Spikes in a Burst, Shafer Lab (AID 2284032);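 for AC50: fitted as a decrease in burst spike percentage below DMSO baseline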
# How it was run: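 Rat primary cortical neurons on 16-electrode MEA wells, dosed from plating day 0 for 12 days with renewal on DIV 5 and 9; spikes-in-bursts percentage averaged over bursting electrodes, collapsed as AUC across days 5, 7, 9, 12; loss direction versus DMSO.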
# [9] = CCTE_Shafer_MEA_dev_active_electrodes_number: CCTE's Neural Network Formation Assay for Number of Active Electrodes, Shafer Lab (AID 2284040; active = hit-call score of the fitted dose curve at least 0.9, where 1 is the maximum;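 for AC50: potency for loss of active electrodes versus DMSO so lower counts are hits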)
# How it was run: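 Rat cortical primary cultures, 1.5 x 10^5 cells/well, PEI-coated MEA, laminin drop. Continuous exposure DIV 0–12; full media/compound change DIV 5, 9. Readout: electrodes with mean firing ≥5 spikes/min; AUC across days; loss vs DMSO.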
# [10] = CCTE_Shafer_MEA_acute_cross_correlation_HWHM: CCTE's Neural Acute Assay for Cross Correlation at Half Width at Half Maximum, Shafer Lab (AID 2284026);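 note: percent change per well from pre-dose baseline in spike cross-correlogram half width; hits are a decrease in cross-correlogram half width relative to DMSO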;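 for outcome: spontaneous network firing of rat primary cortical neurons on multiwell microelectrode arrays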
# How it was run: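 Percent change in cross-correlogram half width at half maximum, narrower meaning more synchrony, was derived per well from paired 40-min recordings before and during exposure to 0.03-40 uM compound in rat cortical cultures at 37 C.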
# Chain of Estrogen receptor (Homo sapiens) (P03372 whole entry, looked up): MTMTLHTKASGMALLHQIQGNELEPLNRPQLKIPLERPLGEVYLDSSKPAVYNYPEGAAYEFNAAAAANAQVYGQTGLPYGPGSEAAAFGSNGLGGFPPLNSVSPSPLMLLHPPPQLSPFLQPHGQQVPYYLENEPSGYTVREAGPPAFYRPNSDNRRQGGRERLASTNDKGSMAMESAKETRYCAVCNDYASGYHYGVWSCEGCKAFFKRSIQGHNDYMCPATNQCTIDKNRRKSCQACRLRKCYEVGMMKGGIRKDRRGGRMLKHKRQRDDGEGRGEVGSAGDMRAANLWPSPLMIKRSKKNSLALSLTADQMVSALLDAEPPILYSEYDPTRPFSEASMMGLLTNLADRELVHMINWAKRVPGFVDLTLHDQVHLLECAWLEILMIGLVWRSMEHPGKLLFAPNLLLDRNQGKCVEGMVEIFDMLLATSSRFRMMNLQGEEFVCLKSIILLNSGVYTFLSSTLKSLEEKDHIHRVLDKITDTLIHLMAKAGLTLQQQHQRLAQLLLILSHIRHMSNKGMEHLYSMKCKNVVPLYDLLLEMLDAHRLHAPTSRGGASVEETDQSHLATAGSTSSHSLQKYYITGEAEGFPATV
structure (smiles),measurement,setting,value
Oc1ccccc1-c1ccccc1,outcome,[1],inactive
same,AC50,[2],57.9 µM (active)
same,outcome,[3],inactive
same,outcome,[4],inactive
same,outcome,[5],inactive
CCCCC(CC)COC(=O)c1ccccc1C(=O)OCC(CC)CCCC (stereo not given),outcome,[6],inactive
same,outcome,[1],inactive
same,AC50,[7],2.98 µM (active) and 3.04 µM (active)
same,outcome,[7],inactive
same,AC50,[8],15 µM (active) and 9.27 µM (active)
same,outcome,[8],inactive
same,AC50,[9],15 µM (active) and 7.34 µM (active)
same,outcome,[9],inactive
C=CCC1=C(C)[C@@H](OC(=O)[C@@H]2[C@@H](C=C(C)C)C2(C)C)CC1=O,AC50,[10],36.2 µM (active)
same,outcome,[7],inactive
same,outcome,[8],inactive
same,AC50,[9],6.82 µM (active)
CCCCOC(=O)c1ccccc1C(=O)OCCCC,outcome,[6],inactive
same,outcome,[7],inactive
same,AC50,[8],75.3 µM (active)
same,AC50,[9],75.1 µM (active)
N#Cc1nn(-c2c(Cl)cc(C(F)(F)F)cc2Cl)c(N)c1S(=O)C(F)(F)F (stereo not given),AC50,[10],13.3 µM (active) and 24.6 µM (active)
same,outcome,[7],inactive
same,outcome,[8],inactive
same,outcome,[9],inactive
CCc1nn(C)c(C(=O)NCc2ccc(C(C)(C)C)cc2)c1Cl,AC50,[3],1.82 µM (active)
same,outcome,[5],inactive
C#CCOS(=O)OC1CCCCC1Oc1ccc(C(C)(C)C)cc1 (stereo not given),AC50,[10],20 µM (active)
same,AC50,[3],18.6 µM (active)
same,outcome,[5],inactive
CN(C)C(=S)SSC(=S)N(C)C,AC50,[7],7.36 nM (active)
same,AC50,[8],0.0103 µM (active)
same,AC50,[9],0.011 µM (active)
CCOC(=O)CC(SP(=S)(OC)OC)C(=O)OCC (stereo not given),outcome,[7],inactive
same,AC50,[8],20.9 µM (active) and 15 µM (active)
same,AC50,[9],17.1 µM (active) and 6.38 µM (active)
COP(=S)(OC)Oc1nc(Cl)c(Cl)cc1Cl,outcome,[10],inactive
same,outcome,[7],inactive
same,outcome,[8],inactive
same,outcome,[9],inactive
